# Laboratory results as given in PubChem BioAssay (Tox21).
# Activity calls are given as the source filed them. Where a call stands in place of a potency, no number is given. The call rests on the fitted dose curve; in most records, active means well fitted activation curve with a large enough effect in the repeat runs; inconclusive means weak or mixed curves; inactive means flat fitted curve, though single readings scatter.
# Molecular target: KiSS-1 receptor (Homo sapiens) (UniProt Q969F8)
# Test: Human kisspeptin (KISS1R) small molecule agonists, calcium flux assay in KISS1R-HEK293 cells (AID 1920064)
# Settings: KISS1R-HEK293, calcium flux fluorescence, agonist; series mostly up to 76.8 µM
# Source text: National Center for Advancing Translational Sciences [NCATS]
# Division of Preclinical Innovation [DPI]
# U.S. Environmental Protection Agency [EPA]
# National Institutes of Environmental Health Sciences [NIEHS]
# National Toxicology Program [NTP]
# U.S. Food and Drug Administration [FDA]
# Kisspeptin and its receptor KISS1R play key roles in mammalian reproduction due to their involvement in the onset of puberty and control of the hypothalamic-pituitary-gonadal axis such as regulates GnRH release from the hypothalamus. The kisspeptin/KISS1R system also plays a direct role in peripheral organs (including the ovary, testis, uterus, and placenta) and is implicated in reproductive diseases such as miscarriage and polycystic ovary syndrome (PCOS). Abnormal KISS1R activity is associated with abnormal puberty, infertility, endometriosis, and hormone-dependent tumors. The KISS1 receptor (KISS1R, also called GPR54), a G-protein-coupled receptor (GPCR), acts (through phospholipase C) to increase intracellular inositol trisphosphate and then release intracellular calcium stores. Cell-based KISS1R-HEK293 assay is using HEK293 cells that have been genetically engineered to express the human KISS1R, which activity can be measured by calcium signaling. A compound/drug can activate (agonist) KISS1R that can be monitored by levels of intracellular calcium.
# KISS1R-HEK293 cells developed by Codex Corp contain human KISS1R gene, which was stably integrated into HEK 293 cells. The compound activation can be detected by fluorescence intensity via calcium flux assay. This cell line has been used to screen the Tox21 10K compound library to identify agonists of KISS1R.
# KISS1R-Hek293 cells were dispensed at 1500 cells/4uL/well in 1536-well black wall/clear bottom plates using a multidrop dispenser. After the assay plates were incubated at a 37 C/5% CO2 incubator for 18 hours, 4 microL of Calcium Dye Solution was added to each well. The plates were incubated at 37 C for 1 hour. And then 23 nL of compounds dissolved in DMSO, positive controls, or DMSO only was transferred to the assay plate by a pin tool station. The fluorescence intensity in the plates was measured using FDSS 7000EX kinetic plate reader with a filter set of Ex/Em=480/540 for 3 min at 1 sec intervals. Each test compound was measured at 15 concentrations and in triplicates.
# Chain of KiSS-1 receptor (Homo sapiens) (Q969F8 whole entry, looked up): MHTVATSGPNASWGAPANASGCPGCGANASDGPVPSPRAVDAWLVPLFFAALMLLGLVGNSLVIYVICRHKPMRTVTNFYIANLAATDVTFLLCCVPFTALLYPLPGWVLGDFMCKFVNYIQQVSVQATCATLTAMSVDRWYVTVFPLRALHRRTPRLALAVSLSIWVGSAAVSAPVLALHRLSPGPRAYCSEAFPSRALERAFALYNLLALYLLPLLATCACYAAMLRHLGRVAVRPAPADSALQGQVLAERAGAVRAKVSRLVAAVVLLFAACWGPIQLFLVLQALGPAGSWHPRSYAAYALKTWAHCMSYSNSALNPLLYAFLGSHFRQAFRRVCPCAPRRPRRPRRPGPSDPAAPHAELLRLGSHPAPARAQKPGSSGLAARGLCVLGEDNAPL
row,Structure (SMILES),Potency
1,N#CCC(=O)O,inactive
2,CC(C)=CCC/C(C)=C/C(=O)O,inactive
3,COc1cc(N)c(Cl)cc1C(=O)NC1CCN(Cc2ccccc2)CC1,inactive
4,O=C(O)c1cc(N=Nc2ccc(S(=O)(=O)Nc3ccccn3)cc2)ccc1O,inactive
5,O=[N+]([O-])c1ccc(F)cc1F,inactive
6,COC(=O)C1=C(C)NC(C)=C(C(=O)OCCN(C)Cc2ccccc2)C1c1cccc([N+](=O)[O-])c1 (stereo not given),inactive
7,CCCCCCOC(=O)c1ccccc1O,inactive
8,COc1ccc2cc1Oc1cc3c(cc1OC)CC[N+](C)(C)[C@H]3Cc1ccc(cc1)Oc1c(OC)c(OC)cc3c1[C@@H](C2)[N+](C)(C)CC3,inactive
9,FC(F)(F)C(Cl)(Cl)Cl,inactive
10,OC1(c2ccc(Cl)cc2)CCNCC1,inactive
11,Clc1cc(Cl)c(Cl)c(Cl)c1Cl,inactive
12,CCOc1ccccc1C(N)=O,inactive
13,C[C@H]1C[C@H](O)c2ccsc2S1(=O)=O,inactive
14,NC(=O)C1CO1 (stereo not given),inactive
15,N=C(N)c1ccc2cc(OC(=O)c3ccc(N=C(N)N)cc3)ccc2c1,inactive
16,C=C(C)C(=O)NCCCN(C)C,inactive
17,CC1=CCC(=O)O1,inactive
18,CC(=O)CCC(C)C,inactive
19,CCC(=O)Nc1cccc(N)c1,inactive
20,C=C(CC)C(=O)c1ccc(OCC(=O)O)c(Cl)c1Cl,inactive

row,Structure (SMILES),Potency
1,CC1COc2ccccc2N1C(=O)C(Cl)Cl (stereo not given),inactive
2,C1=CCC2CC=CC2C1 (stereo not given),inactive
3,CC(C)(CCl)c1ccccc1,inactive
4,CC(C[N+](C)(C)C)OC(N)=O (stereo not given),inactive
5,CN(C1CCCCC1)S(=O)(=O)c1ccccc1N,inactive
6,Nc1cc(=O)[nH]c(N)n1,inactive
7,BrC1CCC(Br)C(Br)CCC(Br)C(Br)CCC1Br (stereo not given),inactive
8,O=C(O)c1cc(C(=O)O)cc([N+](=O)[O-])c1,inactive
9,CC(C)NCC(O)COc1cccc2ccccc12 (stereo not given),inactive
10,CO[Si](C)(C)OC,inactive
11,CCO/C([O-])=N/c1c[n+](N2CCOCC2)no1,inactive
12,Cn1cc(S(C)=O)c(=O)c2ccc(F)cc21 (stereo not given),inactive
13,CN1C(CCl)Nc2cc(Cl)c(S(N)(=O)=O)cc2S1(=O)=O (stereo not given),inactive
14,N=C(N=C(N)N)N1CCOCC1,inactive
15,O=C(O)c1cc(=O)c2ccccc2o1,inactive
16,CCN(CC)S(=O)(=O)c1ccc(C(=O)O)cc1,inactive
17,CC1=CCC(C(C)C)=CC1,inactive
18,c1ccc(CNc2ncnc3c2ncn3C2CCCCO2)cc1 (stereo not given),inactive
19,OCCOCCN1CCN(C2=Nc3ccccc3Sc3ccccc32)CC1,inactive
20,C=C[Si](OC(=C)C)(OC(=C)C)OC(=C)C,inactive
